Screening data as filed in PubChem BioAssay.
Compounds with a hit are over-represented: about 1.5% of the library has one in this group of screens.
IDE cell activ = IDE (human) activation, cell-based; P14735; HEK cells, FAbeta-B cleavage, fluorescence polarization; 0% vehicle, 100% cell-free pure enzyme wells; activation, % at 5.96 µM; 340,000 compounds, 0.073% hits; AID 493087;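 active means activation above the mean of all tested compounds plus 3 SD, set per screening campaign, cut at about 17% in these data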
Target sequence (P14735 whole entry, looked up): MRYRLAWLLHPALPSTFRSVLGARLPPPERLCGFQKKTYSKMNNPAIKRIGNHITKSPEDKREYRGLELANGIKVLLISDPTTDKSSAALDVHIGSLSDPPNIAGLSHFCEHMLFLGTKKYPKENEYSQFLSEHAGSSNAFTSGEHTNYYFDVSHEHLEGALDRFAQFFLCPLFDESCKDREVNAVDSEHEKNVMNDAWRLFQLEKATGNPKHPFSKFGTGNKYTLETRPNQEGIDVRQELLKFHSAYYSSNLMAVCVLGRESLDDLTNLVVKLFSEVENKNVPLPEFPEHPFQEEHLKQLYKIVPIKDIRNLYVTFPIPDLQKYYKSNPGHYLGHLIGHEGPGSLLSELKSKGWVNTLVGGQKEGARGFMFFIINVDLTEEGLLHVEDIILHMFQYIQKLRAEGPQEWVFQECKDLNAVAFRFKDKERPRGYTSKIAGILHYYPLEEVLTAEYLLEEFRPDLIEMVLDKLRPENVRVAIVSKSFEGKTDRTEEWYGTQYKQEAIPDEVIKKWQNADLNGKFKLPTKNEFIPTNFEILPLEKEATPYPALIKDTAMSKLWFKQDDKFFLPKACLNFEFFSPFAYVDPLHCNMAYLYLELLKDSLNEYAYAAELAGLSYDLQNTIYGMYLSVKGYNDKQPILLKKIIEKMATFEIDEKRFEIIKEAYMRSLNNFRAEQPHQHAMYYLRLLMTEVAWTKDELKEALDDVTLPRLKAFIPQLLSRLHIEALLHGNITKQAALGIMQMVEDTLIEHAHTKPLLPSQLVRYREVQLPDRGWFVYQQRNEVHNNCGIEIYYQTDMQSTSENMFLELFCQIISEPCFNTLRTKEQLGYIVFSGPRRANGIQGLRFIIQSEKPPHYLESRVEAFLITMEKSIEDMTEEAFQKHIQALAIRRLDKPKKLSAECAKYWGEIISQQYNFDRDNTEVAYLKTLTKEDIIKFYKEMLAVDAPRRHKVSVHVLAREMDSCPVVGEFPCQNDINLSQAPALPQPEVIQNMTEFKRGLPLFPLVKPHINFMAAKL
IDE cell inh = inhibits human insulin-degrading enzyme in HEK cells; FAbetaB cleavage, fluorescence polarization; inhibition, % at 5.59 µM; 320,000 compounds, 0.41% hits; P14735;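 active means percent inhibition above the average of all tested compounds plus 3 SD, set per screening campaign, cut at about 16% in these data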;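 further: IDE supplied by intact live HEK cells; FP after avidin binding of uncleaved biotin substrate so inhibition keeps polarization high; 0% = DMSO wells and 100% = 60 µM reference IDE inhibitor Ii1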
cardiac RTF act = increases calcium sensitivity of human cardiac regulated thin filaments; P19429+P45379; IANBD-labeled TnC RTF fluorescence at EC20 calcium; 0% EC20 calcium, 100% full calcium; activation, % at 7.2 µM; 340,000 compounds, 0.24% hits; AID 493008;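 active means activation above the mean over all tested compounds plus 3 SD, cut at about 30% in these data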;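 further: rise in fluorescence read as greater calcium sensitivity of cardiac thin filaments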
Cardiac RTF inh = cardiac RTF calcium desensitization | IANBD-labeled cardiac RTF, Ca2+ fluorescence | inhibition, % at 7.15 µM | 340,000 compounds, 0.12% hits;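 active means inhibition above the mean inhibition of all tested compounds plus 3 SD, cut at about 17% in these data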;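 further: assay run at fixed EC70 calcium of 1.6 mM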
CRFBP-R2 agonist = CRF-BP/CRF-R2 complex agonism | activation, % at 13.2 µM | 350,000 compounds, 0.46% hits | HEK293 CRF-R2/CRF-BP, calcium dye fluorescence (FLIPR); percent of saturating CRF peptide response;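 active means activation of at least 50%, plus an integration ratio under a set limit after plate pattern correction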;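 further: plate controls were neutral control wells without compound for no effect and CRF at EC100 for full effect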
TPT1 inh = blocks Candida albicans tRNA 2'-phosphotransferase; recombinant caTPT1, FP RNA substrate dephosphorylation; 300,000 compounds, 0.81% hits; inhibition, % at 5 µM;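 active means inhibition above the mean of all tested compounds plus 3 SD, set per screening campaign, cut at about 24% in these data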;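 further: plate controls were DMSO alone for no effect and ferristatin control at 100 nM for full effect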
* marks the source's active call; other numbers are inactive results; i = inactive; · = no result shown.

SMILES	IDE cell activ	IDE cell inh	cardiac RTF act	Cardiac RTF inh	CRFBP-R2 agonist	TPT1 inh
Cc1c(C(=O)Nc2ccccc2)sc2nc(-c3ccccc3)cn12	-15.3	22.6*	-1.6	-0.8	7.9	-3.5
Fc1ccc(C2=CC(c3ccco3)n3ncnc3N2)cc1 (stereo not given)	-5.0	0.8	70.5*	-83.0	65.0*	-55.5
O=C(Nc1cc(C(F)(F)F)ccc1Cl)c1cccnc1	-4.0	1.1	4.7	-11.9	105.9*	0.1
Nc1nonc1-n1nnc(C(=O)N/N=C/c2ccc(OCc3ccccc3)cc2)c1CN1CCCCC1	-3.4	-2.1	0.0	-5.1	6.6	2.4
Cc1cc(C(=O)COc2cccc3cccnc23)c(C)n1C	8.5	-7.0	52.5*	-133.7	189.8*	-61.3
O=C(NCCc1ccc(Cl)cc1)c1ccc2ccccc2n1	-0.1	1.4	-1.8	-8.8	0.0	2.7
Cc1ccc(C)c(NC(=O)c2ccccc2NS(=O)(=O)c2cc([N+](=O)[O-])ccc2C)c1	6.5	-1.5	-6.1	-1.0	63.0*	-2.3
O=C(N/N=C/c1c(O)ccc2ccccc12)Nc1ccccc1	·	-13.3	·	·	2.1	2.1
O=C(NCCSc1ccccn1)c1ccc(Cl)cc1	-1.6	-1.0	9.9	-1.6	2.1	3.9
O=C(OCC(=O)N1CCN(S(=O)(=O)c2ccccc2)CC1)C1CCC1	1.7	-1.7	6.7	0.5	0.0	·
CCc1ccc[n+](-c2[nH]c(=O)sc2/C=N/NC([S-])=Nc2ccccc2)c1	-2.9	1.3	85.1*	-99.3	84.8*	-40.7
CCNC(=O)CSc1nc(-c2ccc(F)cc2)cs1	-2.2	3.8	10.2	-9.2	0.7	-1.4
Cc1ccc(C2C3CN(C(C)C)CC=C3C(C#N)=C(N)C2(C#N)C#N)cc1 (stereo not given)	-0.5	9.6	136.1*	-130.2	46.2	-67.3
O=C(CSc1ccc(-c2nc3ccccc3[nH]2)cn1)Nc1ccc(S(=O)(=O)N2CCCC2)cc1	-4.3	7.2	-1.7	-7.8	1.0	2.8
COc1ccc2ccccc2c1/C=N\NC(=O)c1cccnc1	·	-3.9	·	·	-1.1	2.3
CC[n+]1c(/C=C/c2c[nH]c3ccccc23)ccc2cc(C)ccc21	·	·	·	·	270.7*	·
CC1CCN(S(=O)(=O)c2ccc(C(C)C)cc2)CC1	4.1	1.8	0.2	4.2	90.3*	-0.7
Cc1ccc2nc(-c3ccc(SCC(=O)O)nc3)[nH]c2c1	4.5	-0.8	1.2	-0.8	0.1	-2.0
COCCN(C(=O)COC(=O)c1ccc(-c2ccccc2)cc1)c1c(N)n(Cc2ccccc2)c(=O)[nH]c1=O	-3.4	·	2.4	-11.0	-1.4	·
CC(c1ccccc1C(O)(c1ccccc1)c1ccccc1)N(C)C (stereo not given)	-0.4	2.3	-2.5	-0.4	93.2*	2.4
COc1ccc2nc(/N=C/c3c(C)[nH]n(-c4ccc(C)cc4C)c3=O)sc2c1	-3.3	4.9	-0.6	2.0	64.6*	-2.3
CC(=O)c1ccc(S(=O)(=O)N2CCN(CC(=O)Nc3ccccc3C(=O)NC3CC3)CC2)cc1	0.2	-1.9	-1.9	1.8	-2.0	·
COC(=O)C1=COC(C)C2CN3CCc4c([nH]c5cc(OC)c(OC)cc45)C3CC12 (stereo not given)	-6.2	0.9	29.9*	-21.8	14.7	-20.5
O=C(Nc1ccccc1[N+](=O)[O-])c1cccc(N2C(=O)CCC2=O)c1	3.6	-0.6	1.4	-4.5	-2.7	1.5
CC(C)(C)c1cc[n+](-c2[nH]c(=O)sc2/C=N/NC(=O)c2ccccc2[O-])cc1	-0.3	0.5	15.0	-11.2	6.8	-28.1
SMILES	IDE cell activ	IDE cell inh	cardiac RTF act	Cardiac RTF inh	CRFBP-R2 agonist	TPT1 inh
COc1ccc(NS(=O)(=O)c2cc(C(=O)N3CCCCCC3)ccc2C)cc1	-0.8	6.7	3.0	1.4	1.1	·
CCC1CCCN1Cn1cnc2c([nH]c3ccc(C)cc32)c1=O (stereo not given)	-4.9	-3.7	2.6	1.2	-1.1	-0.7
CC(OC(=O)c1cc(=O)[nH]c2ccccc12)C(=O)NC1CCCCC1C (stereo not given)	4.2	0.0	-5.2	1.7	-3.5	0.6
C=CCN1CN(S(=O)(=O)c2cccc(Cl)c2)c2nc3ccccc3nc21	8.1	7.5	-1.4	-4.0	-1.5	-2.3
CC(=O)Oc1c(C)cc(Cl)cc1C(=O)Nc1ccc([N+](=O)[O-])cc1Cl	-2.1	-2.0	5.7	3.0	83.0*	-1.9
Cc1ccc(N(CC(=O)NCc2ccccc2)C(=O)CCC(=O)Nc2ccccn2)cc1C	-0.5	2.3	-4.2	-1.2	0.1	1.9
CCC/C=C/c1ccc(CN2C(C(C)C)C(=O)N(Cc3cn(Cc4ccco4)nn3)CCS2(=O)=O)cc1 (stereo not given)	·	·	·	·	5.6	·
O=C(N/N=C/c1cc([N+](=O)[O-])cc(Br)c1O)C12CC3CCC(CC(C3)C1)C2	2.5	-8.0	-0.7	1.7	117.1*	0.1
COC(=O)/C=c1/s/c(=C(/C#N)C(=O)N2CCOCC2)n(-c2ccccc2)c1=O	10.9	-1.7	-3.8	1.2	-1.2	-0.5
CCNC(=S)N/N=C/c1sc(N2CCCCC2)nc1-c1cccs1	-1.3	-2.7	32.8*	-19.3	13.6	17.5
O=c1c(Cl)c(Cl)cnn1Cc1nnc(-c2ccccc2Br)o1	3.2	·	-0.1	-20.7	156.8*	·
Cc1nnc(N/N=C/c2ccccc2F)n1N	5.3	2.6	6.1	-4.8	-0.2	-2.1
CC(C)Cc1ccc(C(C)C(=O)Nc2ccc(O)cc2)cc1 (stereo not given)	-5.1	-1.3	-4.0	4.8	78.1*	-1.5
CCOC(=O)CSc1nc(N2CCOCC2)c2c(c1C#N)CC(C)(C)N(C)C2	-1.4	9.7	0.1	-2.1	196.0*	-32.2
CC(C)(C)OC(=O)NN1CC(=O)N2Cc3ccccc3C[C@@H]2C1=O	-3.6	1.2	1.1	-10.2	1.6	-2.1
Cc1ccc(CNC(=O)c2cccc3c2C(=O)c2ccc(N4CCOCC4)cc2S3(=O)=O)cc1	3.5	-0.1	9.9	-12.9	10.7	·
Cc1cc(C)c[n+](-c2[nH]c(=O)sc2/C=N/NC([S-])=Nc2ccccc2)c1	3.2	1.1	74.8*	-73.3	10.1	-41.1
CCCCCCCCCCCCCCCC[N+](C)(C)CCN(Cc1ccc(OC)cc1)c1ncccn1	17.5*	-4.3	-9.9	8.3	28.2	-2.3
Brc1ccc(C2=CC(c3cccs3)n3ncnc3N2)cc1 (stereo not given)	-129.1	87.8*	707.2*	i	318.2*	-113.4
COc1ccc(/C=C2/SC(=S)N(CCCC(=O)Nc3ccccc3C(=O)O)C2=O)cc1	21.6*	-31.9	1.9	2.0	-0.5	0.9
N#Cc1c(N)nc(N2CCCC2)c(C#N)c1-c1ccc(Cl)cc1	1.0	6.6	1.5	2.6	0.6	-1.0
Cc1ccc(C(=O)NNC(=S)NC(=O)COc2ccccc2)cc1	1.6	8.4	-4.2	-2.3	141.7*	-1.6
CN1CCc2c(sc(NC(=O)Cc3ccccc3)c2C(N)=O)C1	7.5	0.3	-0.7	-6.2	-2.4	0.7
CCN(CC)c1ccc(C=C2SC(=S)NC2=O)cc1	-105.1	·	241.3*	-380.0	167.8*	·
